Source: PubChem BioAssay (NCATS)
Inconclusive results are not listed. Active and inactive are the calls of the source. Calls come from the whole dose curve; as a rule, active = well fitted curve in the direction sought with a large enough effect; inconclusive = small, poorly fitted or top-dose-only effect, or another doubt; inactive = no such curve, though single readings can be large or run the other way.

target: Protein phosphatase 1D (Homo sapiens) (UniProt O15297); test: Rhodamine-PBP qHTS Assay for Modulators of WT P53-Induced Phosphatase 1 (WIP1) (AID 1347425); settings: recombinant WIP1, Rhodamine-PBP phosphate fluorescence, real-time; series mostly up to 57.5 µM; activity change, negative = inhibition: at the top concentration; note: % of control where 0% means no effect
Text: Assay Provider (PI): Nathan Coussens Ph.D.
National Center for Advancing Translational Sciences (NCATS), Rockville, MD
National Institute of Health (NIH), Bethesda, Maryland
WT P53-Induced Phosphatase 1 (WIP1) is a member of the magnesium-dependent serine/threonine protein phosphatase (PPM) family and is induced by P53 in response to DNA damage. In several human cancers, the WIP1 protein is overexpressed, which is generally associated with a worse prognosis. Although WIP1 is an attractive therapeutic target, no potent, selective, and bioactive small-molecule modulator with favorable pharmacokinetics has been reported. Phosphatase enzymes are among the most challenging targets for small molecules because of the difficulty of achieving both modulator selectivity and bioavailability. Another major obstacle has been the availability of robust and physiologically relevant phosphatase assays that are suitable for high-throughput screening.
Here, we describe two orthogonal biochemical WIP1 activity assays that utilize phosphopeptides from native WIP1 substrates. We optimized a RapidFire MS assay to quantify the enzymatically dephosphorylated peptide reaction product in a 384-well format. Additionally, a redshifted Rhodamine-PBP fluorescence assay was optimized in a 1,536-well format to enable real-time WIP1 activity measurements through the detection of the orthogonal reaction product, Pi. We validated these two optimized assays by quantitative high-throughput screening against the National Center for Advancing Translational Sciences (NCATS) Pharmaceutical Collection and used secondary assays to confirm and evaluate inhibitors identified in the primary screen.
SEQUENCE No. (e.g., 1, 2, 3, etc.); […] (e.g., Cells, Incubation, Reagent, etc.); VALUE; DESCRIPTION
1; Reagent; 3 uL; WIP1 (6.7 nM), Rh-PBP (13.3 uM), columns 1-48
3; Library Compounds; 23 nL; NCATS Pharmaceutical Collection, column 5-48
4; Control Compounds; DMSO in column 2, GSK2830371 (57.5 uM, final) in 3-fold serial dilutions in column 3, GSK2830371 (1.15 uM, final) in column 4
5; Time; 1 hr; incubation
6; Detection; fluorescence (f0); ViewLux, excitation filter = 525 nm, emission filter = 598 nm
7; Reagent; 1 uL; VEPP-pS-QETFS (40 uM), columns 2-48
8; Detection; fluorescence (f1); ViewLux, excitation filter = 525 nm, emission filter = 598 nm
NOTES (numbers refer to sequence above)
1 & 2; Black medium binding Greiner 1536-well plates (# 789176-F); assay buffer: 50 mM Tris-HCl pH 7.5, 30 mM MgCl2, 1mM TCEP, 0.1 mM EGTA, 75 ug/mL BSA; dispensed with a BioRaptr liquid handler (Beckman Coulter).
3 & 4; Kalypsys pintool (equipped with 1536 pinhead, Wako USA) transfer. Tip wash sequence: DMSO, methanol, 3 sec vacuum dry.
5; Room temperature incubation.
7; VEPPL-pS-QETFS in assay buffer dispensed with a BioRaptr; final reaction conditions: 5 nM WIP1, 10 uM VEPPL-pS-QETFS, 10 uM Rh-PBP, 50 mM Tris-HCl pH 7.5, 30 mM MgCl2, 1 mM TCEP, 0.1 mM EGTA, 75 ug/mL BSA.
8; Measurement taken at 1 min intervals for 11 min. Delta readout = f1 - f0.

Chain of Protein phosphatase 1D (Homo sapiens) (O15297 whole entry, looked up): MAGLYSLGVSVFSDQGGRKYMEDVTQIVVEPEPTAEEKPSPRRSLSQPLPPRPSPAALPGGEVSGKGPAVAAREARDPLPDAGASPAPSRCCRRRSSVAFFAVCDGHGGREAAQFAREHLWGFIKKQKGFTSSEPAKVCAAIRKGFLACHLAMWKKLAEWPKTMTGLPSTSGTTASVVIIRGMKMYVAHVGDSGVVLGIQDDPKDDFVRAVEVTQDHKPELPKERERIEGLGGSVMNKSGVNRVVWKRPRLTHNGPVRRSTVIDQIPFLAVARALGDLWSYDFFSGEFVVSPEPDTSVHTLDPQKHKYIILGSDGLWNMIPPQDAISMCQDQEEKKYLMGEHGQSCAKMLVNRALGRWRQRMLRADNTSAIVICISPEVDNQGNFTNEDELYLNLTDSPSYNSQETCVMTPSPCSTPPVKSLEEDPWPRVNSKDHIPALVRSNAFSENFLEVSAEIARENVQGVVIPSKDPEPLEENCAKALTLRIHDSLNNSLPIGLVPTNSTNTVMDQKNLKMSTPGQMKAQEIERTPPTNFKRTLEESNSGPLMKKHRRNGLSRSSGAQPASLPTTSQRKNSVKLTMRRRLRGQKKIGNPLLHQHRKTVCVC

| Structure (SMILES) | activity change, negative = inhibition |
| --- | --- |
| O=c1[nH]cnc2c1ncn2[C@@H]1O[C@H](CO)[C@@H](O)[C@H]1O | 3.94% (inactive) |
| CCCCN1CCCC[C@H]1C(=O)Nc1c(C)cccc1C | 2.4% (inactive) |
| C[C@@H]1CN(c2c(F)c(F)c3c(=O)c(C(=O)O)cn(C4CC4)c3c2F)C[C@H](C)N1 | 9.97% [at 23.8 µM] (inactive) |
| CCN(CC)CCSC(=O)C(c1ccccc1)c1ccccc1 | 22.9% (inactive) |
| CN1CCCCC1CCN1c2ccccc2Sc2ccc(S(C)=O)cc21 (stereo not given) | 11.7% (inactive) |
| Cc1cccc(Nc2cc(Cl)nc(SCC(=O)O)n2)c1C | -15.8% (inactive) |
| O=S(=O)(O)c1cc(I)c(O)c2ncccc12 | -0.927% (inactive) |
| CSc1ccc2c(c1)N(CCC1CCCCN1C)c1ccccc1S2 (stereo not given) | 21.3% (inactive) |
| NC(N)=NCCC[C@H](N)C(=O)O | -0.0772% [at 4.81 µM] (inactive) |
| O=C1O[C@H]([C@@H](O)CO)C(O)=C1O | -2.4% (inactive) |
| Cc1cc(O)cc2c1O[C@](C)(CCC[C@H](C)CCC[C@H](C)CCCC(C)C)CC2 | -20.4% (inactive) |
| CCN(CC)C(C)CN1c2ccccc2Sc2ccccc21 (stereo not given) | -3.84% (inactive) |
| CC1=C(CC(=O)O)c2cc(F)ccc2/C1=C\c1ccc(S(C)(=O)=O)cc1 | -34.3% (inactive) |
| Cc1cc(CC(=O)O)n(C)c1C(=O)c1ccc(Cl)cc1 | 4.25% (inactive) |
| CC1CC(OC(=O)C(O)c2ccccc2)CC(C)(C)N1C (stereo not given) | 1.16% (inactive) |
| CCCOC(=O)c1ccccc1 | -0.897% (inactive) |
| C=CCn1c(=O)n([C@@H]2O[C@H](CO)[C@@H](O)[C@H]2O)c2nc(N)[nH]c(=O)c21 | 13.9% (inactive) |
| CN(C)CCCN1c2ccccc2CCc2ccccc21 | 13.6% (inactive) |
| CC1=C(C/C=C(\C)CCC[C@H](C)CCC[C@H](C)CCCC(C)C)C(=O)c2ccccc2C1=O | 4.2% (inactive) |
| CN1CCN(C2Cc3ccccc3Sc3ccc(Cl)cc32)CC1 (stereo not given) | 19.6% (inactive) |

| Structure (SMILES) | activity change, negative = inhibition |
| --- | --- |
| CSc1ccc2c(c1)C(N1CCN(C)CC1)Cc1ccccc1S2 (stereo not given) | 36.6% (inactive) |
| O=C(Oc1ccccc1C(=O)O)c1ccccc1O | -4.87% (inactive) |
| Nc1ccc(S(=O)(=O)Nc2ccc(Cl)nn2)cc1 | 4.56% (inactive) |
| CCCCN(CCCC)CC(O)c1cc(Cl)cc2c1-c1ccc(Cl)cc1/C2=C/c1ccc(Cl)cc1 (stereo not given) | 10.6% (inactive) |
| CC[N+](CC)(CC)CCOc1ccc(/C=C/c2ccccc2)cc1 | -8.03% (inactive) |
| O=C(O)COc1nn(Cc2ccccc2)c2ccccc12 | 0.179% (inactive) |
| COc1cc(C(=O)N2CCOCC2)cc(OC)c1OC | 3.34% (inactive) |
| CCCCc1ncc(/C=C(\Cc2cccs2)C(=O)O)n1Cc1ccc(C(=O)O)cc1 | -8.08% (inactive) |
| CN1[C@@H]2CC[C@H]1CC(OC(=O)C(O)c1ccccc1)C2 (stereo not given in full) | 12.4% (inactive) |
| CC(C)(C(=O)O)c1ccc(C(O)CCCN2CCC(C(O)(c3ccccc3)c3ccccc3)CC2)cc1 (stereo not given) | 4.87% (inactive) |
| OCC(CO)N[C@H]1C[C@](O)(CO)[C@@H](O)[C@H](O)[C@H]1O | 0.772% (inactive) |
| CC1(C)[C@@H]2CC[C@@]1(C)C(=O)C2 | 6.8% (inactive) |
| CC(C(O)c1ccc(O)cc1)N1CCC(Cc2ccccc2)CC1 (stereo not given) | 10% (inactive) |
| COc1ccc(S(=O)(=O)Nc2nnc(CC(C)C)s2)cc1 | -23.5% (inactive) |
| Oc1ccc(C(O)CNCCCCCCNCC(O)c2ccc(O)c(O)c2)cc1O (stereo not given) | -7.93% (inactive) |
| C[C@@H]1CCN(C(=O)[C@H](CCCN=C(N)N)NS(=O)(=O)c2cccc3c2NC[C@H](C)C3)[C@@H](C(=O)O)C1 | 16.7% (inactive) |
| Cc1ncc([N+](=O)[O-])n1CC(O)CCl (stereo not given) | 13.2% (inactive) |
| Cc1cccc(C)c1NC(=O)CN(CC(=O)O)CC(=O)O | 6.14% (inactive) |
| NC1CCN(c2cccc(Cl)n2)CC1 | 6.28% (inactive) |
| CC(C)C(=O)c1c(C(C)C)nn2ccccc12 | 26.8% (inactive) |
